Assay outcomes: PubChem BioAssay, Emory University Molecular Libraries Screening Center
This excerpt belongs to a sample that is enriched for hits.
Measles inh: inhibitors of measles virus growth in infected cells; actives 0.1% (n = 33,000); z-score (no concentration beside the values); infected Vero cells, GFP fluorescence, 64 h; hits give low values; in the data active means z-score below about -3
A number is an active result.

CN1CCN(Cc2nc3ccc([N+](=O)[O-])cc3c(=O)n2-c2ccccc2F)CC1 was read as Measles inh inactive.
`COc1ccc(C=Cc2nc3ccccc3c(=O)n2-c2ccc(C)cc2C)cc1` gave Measles inh inactive.
Cc1ccc(-n2c(C=Cc3cccc(F)c3)nc3ccccc3c2=O)c(C)c1 was read as Measles inh -3.2.
`COc1ccc(C=Cc2nc3ccccc3c(=O)n2-c2cc(Cl)ccc2OC)cc1` gave Measles inh inactive.
Cc1ccc(-n2c(C=Cc3ccccc3)nc3ccccc3c2=O)c(C)c1 was read as Measles inh inactive.
